High-throughput results deposited in PubChem by National Center for Advancing Translational Sciences (NCATS).
An excerpt weighted towards active compounds, which were near 6.9% of everything screened.
SW480 rerep – induces DNA re-replication in SW480 colon adenocarcinoma cells; SW480 DNA re-replication, Hoechst DNA content imaging, 48 h; Potency, µM (top dose mostly 46.1 µM), inactives show at the highest dose re-replication activation, hits mostly activators; 340,000 tested, 1.8% active; note: potency is the fitted concentration of half-maximal effect; % of control where 0% means no effect; nearly all actives have a fitted effect of over 55% in size
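Image-based read-out: total Hoechst fluorescence of nuclei (405 nm excitation, 500-530 nm emission), with hits raising the fraction of high-intensity nuclei. SW480 colon cells incubated 48 hr with compounds at 37 C.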
S-ASM inh – blocks human secretory acid sphingomyelinase. P17405. placental ASM, HMU-PC fluorogenic substrate, 60 min. Potency, µM (series often up to 57.5 µM), for the others: at the highest dose activity change, negative = inhibition, most hits filed as inhibitors. 340,000 tested, 0.006% active. AID 504937; note: potency is the fitted concentration of half-maximal effect
Target sequence (P17405 47-631 limits assumed): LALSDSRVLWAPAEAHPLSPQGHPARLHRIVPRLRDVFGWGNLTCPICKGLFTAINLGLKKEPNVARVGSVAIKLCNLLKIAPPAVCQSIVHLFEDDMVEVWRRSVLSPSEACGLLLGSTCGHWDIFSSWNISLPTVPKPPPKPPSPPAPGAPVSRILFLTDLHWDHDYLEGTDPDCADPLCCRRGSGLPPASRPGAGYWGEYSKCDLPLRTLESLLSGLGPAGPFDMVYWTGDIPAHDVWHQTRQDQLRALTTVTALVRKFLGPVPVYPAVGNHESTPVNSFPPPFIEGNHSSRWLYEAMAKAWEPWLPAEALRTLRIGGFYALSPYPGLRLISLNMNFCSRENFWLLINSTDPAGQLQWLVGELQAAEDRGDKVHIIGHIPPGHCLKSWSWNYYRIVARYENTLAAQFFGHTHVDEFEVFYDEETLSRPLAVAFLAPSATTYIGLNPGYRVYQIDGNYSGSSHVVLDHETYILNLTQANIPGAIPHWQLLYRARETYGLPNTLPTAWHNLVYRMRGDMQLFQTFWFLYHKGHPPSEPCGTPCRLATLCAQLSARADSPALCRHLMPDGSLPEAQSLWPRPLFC
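HMU-PC0 cleavage (9 uM final) by human placental ASM, 60 min at 37 °C following 10 min compound exposure at RT; stopped at pH 10, fluorescence Ex 386/Em 447 nm.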
KB-V1 cytotox – kills drug-selected multidrug resistant KB-V1 cells | KB-V1 MDR cells viability, CellTiter-Glo, 72 h | Potency, µM (top dose mostly 46.1 µM), hits mostly cytotoxic | 400,000 tested, 3.4% active | AID 1347076; note: potency is the fitted concentration of half-maximal effect; % is set by controls: 0 for no effect and ±100 for the full control effect; nearly all actives have a fitted effect of over 60% in size
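KB-V1 MDR subline cells in DMEM (phenol-red free, 10% FBS) exposed to compounds in qHTS concentration series for 72 h at 37 degrees C. Viability read by CellTiter-Glo luminescence; concentration-effect curves fitted after normalization and correction.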
KB-3-1 cytotox – KB-3-1 parental cell cytotoxicity | AID 1347075 | Potency, µM (series often up to 46.1 µM), most hits filed as cytotoxic | 400,000 tested, 1.4% active | KB-3-1 viability, CellTiter-Glo ATP luminescence, 72 h; note: potency is the fitted concentration of half-maximal effect; % is set by controls: 0 for no effect and ±100 for the full control effect; nearly all actives have a fitted effect of over 60% in size
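Luminescent ATP read-out (CellTiter-Glo) measures survival of drug-naive KB-3-1 cells after 72 h compound exposure at 37 °C. Titration series was screened from lowest to highest concentration, with DMSO vehicle plates as background controls.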
Giardia kill – kills Giardia lamblia. 340,000 tested, 0.15% active. activity change, % at 7.66 µM, hits read low. Giardia lamblia trophozoite viability. AID 540267; in the data active = activity change below about -80%; inconclusive = between about -30% and that limit;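 note: parasites exposed to compound for two days anaerobically before the ATP read; % is set by controls: 0 for no effect and ±100 for the full control effect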
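Killing of trophozoites was scored by loss of ATP luminescence after a 48 hrs anaerobic exposure to compounds at 37 deg C, using 100 cells per well.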
MCF10A rerep – DNA re-replication induction in MCF 10a cells. MCF 10A DNA re-replication, Hoechst nuclear intensity, 48 h. Potency, µM (doses to about 46.1 µM), inactives show at the highest dose activity, positive = re-replication, actives largely listed as activators. 350,000 tested, 2.9% active. AID 624296; note: potency is the fitted concentration of half-maximal effect; % of control where 0% means no effect; nearly all actives have a fitted effect of over 50% in size
Starred values were filed as active, the others as inactive; i = inactive; ? = inconclusive; / = no result shown; [ ] = remark or other dose. Unless noted, calls come from the whole dose curve; as a rule, active = well fitted curve in the direction sought with a large enough effect; inconclusive = small, poorly fitted or top-dose-only effect, or another doubt; inactive = no such curve, though single readings can be large; an effect the other way counts as inactive or inconclusive.

SMILES | SW480 rerep | S-ASM inh | KB-V1 cytotox | KB-3-1 cytotox | Giardia kill | MCF10A rerep
CC(=O)c1ccc2c(c1)C1C=CCC1C(c1ccc(S(=O)(=O)N3CCOCC3)cc1)N2 (centres undefined) | / | -3% | ? | i | 23 | 10%
CC1(C)C2([N+](=O)[O-])CN(CCO)CC1([N+](=O)[O-])CN(CCO)C2 | 3% | 4% | i | i | 1 | -3%
CCOC(=O)/C=c1/s/c(=C\c2c(OC)ccc3ccccc23)c(=O)n1CC(=O)NCC1CCCO1 (centres undefined) | 15µM* | -12% | 4.6µM* | ? | -6 | ?
Cc1ccc(NC(=O)Nc2ccc(F)c(Cl)c2)cc1 | -3% | -1% | i | i | -12 | 1%
O=C(Nc1ccc(N2CCCCC2)cc1)c1ccccn1 | 9% | 5% | ? | ? | -102* | ?
COc1cc(N2CCCC2)c(OC)cc1/C=C(/C#N)c1ccc(Br)cc1 | 2% | -23% | i | i | 1 | 23µM*
COc1ccc(CCNC(=O)c2ccc3nc(Cc4ccccc4)oc3c2)cc1OC | / | / | i | i | / | /
COc1cc(C2NC(=S)NC3=C2CCc2ccccc23)cc(OC)c1OC (centres undefined) | -1% | 4% | i | i | 4 | 0%
COc1ccc(CNn2c(-c3cccc(C)c3)nc3ccccc3c2=O)cc1OC | -1% | -2% | 23µM* | i | 26 | 0%
COc1ccc(CNC(=O)[C@H](Cc2ccccc2)NC(=O)C2CCNCC2)cc1 | -2% | -2% | i | i | 0 | 18%
CCOC(=O)c1cc(-c2ccccc2)sc1NC(=O)C(C)Sc1nnc(N)s1 (centres undefined) | ? | 2% | 2.1µM* | ? | -13 | ?
O=C(Nc1cc(Cl)cc(Cl)c1)c1cnn2c1NC(=C1CC1)C=C2C(F)F | / | / | i | i | / | /
O=C(CN1C(=O)CCC1=O)Nc1nc(-c2cccs2)cs1 | 1%[9.22 µM] | -2% | i | i | -3 | -6%
CCOc1ccccc1NC(=S)NNS(=O)(=O)c1c(C)cc(C)cc1C | 1% | -7% | i | i | 7 | 5%
Cc1cccc(NC(=O)CN2C(=O)C(C)Oc3ccccc32)n1 (centres undefined) | -35% | 6% | i | i | -9 | -8%
O=C1NC(=Nc2ccc(O)cc2)S/C1=C\C=C\c1ccco1 | ? | -10% | 2.3µM* | 3.3µM* | -10 | ?
C=CC[n+]1c(-c2ccc(OCC)cc2)csc1NNC(=O)Nc1ccccc1 | -6% | -22% | 18µM* | 18µM* | 5 | 5%
CCc1ccc(C(=O)COC(=O)c2cc([N+](=O)[O-])ccc2N2CCOCC2)cc1 | 10µM* | -17% | 6.5µM* | ? | 10 | 4.6µM*
O=C(N/N=C/c1ccc(Br)s1)c1ccncc1 | 10µM* | -1% | i | i | -2 | ?
Cc1cc(C(=O)CSc2nnc(-c3ccc(Cl)cc3)n2CC2CCCO2)c(C)n1C (centres undefined) | 2% | -1% | 6.5µM* | i | 14 | 10%
O=C(Nc1ccccc1Cc1ccccc1)c1ccccc1NS(=O)(=O)c1ccc(Cl)s1 | ? | -1% | 2.6µM* | ? | -3 | 9.2µM*
NC(=S)N=Nc1c(O)n(CCCl)c2ccc(Cl)cc12 | 13% | -7% | 13µM* | ? | -15 | -3%
NCCCN(Cc1ccc(Cl)c(Cl)c1)c1ccc(Br)cn1 | / | / | / | / | 0 | /
CCC(C)N(C(=O)c1csnn1)C(C(=O)NCc1ccc(F)cc1)c1ccco1 (centres undefined) | -5% | 2% | 16µM* | i | 10 | 5%
COc1ccc(-c2cc(C#N)nc(N3CCN(C)CC3)n2)cc1 | -14% | -1% | i | i | -22 | ?
O=C(Nc1ncccn1)C1c2ccccc2Oc2ccccc21 | 6% | 3% | ? | i | 7 | 2%
